Assay outcomes deposited in PubChem by The Scripps Research Institute Molecular Screening Center.
MITF primary: inhibitors of human MITF; AlphaScreen MITF homodimerization, bead proximity signal; hit rate 0.91% among 650,000; inhibition, % at 2.6 µM; O75030; AID 1259374; in the data active = inhibition above about 50%;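 also: 0% = vehicle wells with protein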
Target sequence (O75030 whole entry, looked up): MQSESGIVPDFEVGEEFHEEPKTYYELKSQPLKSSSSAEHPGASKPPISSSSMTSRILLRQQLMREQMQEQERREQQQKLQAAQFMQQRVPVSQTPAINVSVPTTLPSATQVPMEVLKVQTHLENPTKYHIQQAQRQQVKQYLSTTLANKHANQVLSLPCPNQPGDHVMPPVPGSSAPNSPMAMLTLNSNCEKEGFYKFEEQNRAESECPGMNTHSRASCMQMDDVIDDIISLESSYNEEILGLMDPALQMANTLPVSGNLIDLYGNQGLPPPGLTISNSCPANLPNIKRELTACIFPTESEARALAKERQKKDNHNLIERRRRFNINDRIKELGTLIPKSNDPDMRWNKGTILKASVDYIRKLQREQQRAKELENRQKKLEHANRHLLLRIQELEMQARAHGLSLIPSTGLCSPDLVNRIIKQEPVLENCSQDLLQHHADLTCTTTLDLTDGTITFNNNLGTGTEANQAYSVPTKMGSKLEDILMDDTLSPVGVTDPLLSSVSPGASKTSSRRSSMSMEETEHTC
FBW7 act: human FBW7 E3 ligase activation, primary screen | Q969H0 | AlphaScreen FBW7–phospho-cyclin E peptide binding, activator screen | normalized activity (activation), % at 26.1 µM | hit rate 0.13% among 650,000; in the data active = normalized activity above about 1.9%;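 also: purified mutant Fbw7 with reduced substrate affinity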
GPR151 activ: activators of human GPR151. Q8TDV0. PathHunter beta-arrestin GPR151 cells, luminescence. activation, % at 11.2 µM. hit rate 1% among 650,000. AID 1508602; in the data active = activation above about 4.9%;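 also: 0% = median of compound wells and 100% = cells with positive control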
TEAD-YAP inh: TEAD-YAP interaction inhibition; HEK-TIYL cells, TEAD-Gal4/YAP UAS-luciferase luminescence; AID 1259422; inhibition, % at 9.12 µM; hit rate 1.4% among 640,000; in the data active = inhibition above about 32%;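 also: 0% = median of test compound wells and 100% = reference inhibitor wells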
GPR151 conf act: confirmation of human GPR151 activators | 6,700 tested, under 10 active | shares compounds with GPR151 activ | GPR151 PathHunter beta-arrestin cells, luminescence, 90 min; % of EA-reagent control over plate median | activation, % at 11.2 µM | AID 1508609;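 active = mean percent activation across replicates above the confirmation screen cutoff of 4.91%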
GPR119 ag: counter-screen for GPR151 activators: effect on human GPR119; GPR119 PathHunter beta-arrestin cells, luminescence, 90 min; 0 = compound-well median, 100 = enzyme-acceptor control; shares compounds with GPR151 activ; hit rate 0.3% among 6,700; activation, % at 11.2 µM; AID 1508611;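 active = mean percent activation in the counterscreen above 29.09%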;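 also: counterscreen on off-target GPR119 to flag nonselective hits from the GPR151 activator screen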
Numbers without * were called inactive; x = not tested or not shown; ! = a repeat was not active. Only some compounds are listed: those with a hit (about 3.5% of all), similar ones and a draw of the others.

SMILES	MITF primary	FBW7 act	GPR151 activ	TEAD-YAP inh	GPR151 conf act	GPR119 ag
Cc1ccc(NC(=O)C(=O)NCc2ccc(C(C)C)cc2)cc1	8	0	0	-2	x	x
COc1ccc2oc(=O)c(N(C)S(=O)(=O)c3ccc(C)cc3)cc2c1	15	0	5.1*	2	-1	-2
NC(=O)C1CCN(C(=O)c2ccc(F)cc2F)CC1	-2	0	1	1	x	x
CN1/C(=C\C=N\NC(=S)Nc2cccnc2)C(C)(C)c2ccccc21	3	0	7.4*	29	0	2
CCOC(=O)CC(=O)CSc1nc2c(sc(=S)n2-c2cc(OC)ccc2OC)c(=O)n1-c1ccccc1C	2	0	0	-20	x	x
CC(=O)NC(Cc1cccc(F)c1)C(=O)O (stereo not given)	5	0	0	-1	x	x
O=C(CCCC(=O)NCCCc1ccccc1)NCCCc1ccccc1	30	0	1	-4	x	x
CCOc1ccc(N(CC(=O)NC(C)(C)C)S(=O)(=O)c2ccc(SC)cc2)cc1	3	0	22*	13	0	-4
COc1ccc(C2C(C(=O)OCC(C)C)=C(C)NC3=C2C(=O)CC(c2ccc(Cl)cc2)C3)cc1 (stereo not given)	-13	1	5.5*	6	1	4
CCCCn1c(C)c(Cc2ccccc2)[nH]c1=O	-12	0	6.1*	9	0	0
CCN(CC)C(=O)CN(c1cc(C)cc(C)c1)S(=O)(=O)c1ccccc1	4	0	0	4	x	x
Cc1noc(C)c1COC(=O)CCc1ccc(S(=O)(=O)N2CCCCC2)cc1	6	0	5.0*	5	0	-6
CCc1cc(-c2n[nH]c(C)c2-c2nc(C)cs2)c(O)cc1OC	4	0	8.0*	10	0	7
COC(=O)/C(=C/C=C/c1ccccc1)NC(=O)c1ccccc1	0	0	1	-5	x	x
Cc1ccnc(NS(=O)(=O)c2ccc([N+](=O)[O-])cc2)n1	-3	0	7.5*	-21	0	-13
Cc1ccc(NC(=O)COC(=O)CCc2ccco2)cc1C	-10	0	6.3*	4	0	4
COC(=O)C1=CN(C2CC2)C=C(C(=O)OC)C1c1ccccc1OC	2	0	1	10	x	x
OCC1CCN(C2CCCN(Cc3ccc4nonc4c3)C2)CC1 (stereo not given)	0	0	5.9*	-4	0	-9
CCCNc1cc(C)nc(-c2ccccc2)n1	-3	0	1	-58	x	x
O=[N+]([O-])c1ccc(Oc2ccc(S(=O)(=O)Nc3ccc(F)cc3)cc2)cc1	4	0	7.5*	36*	1	-5
CCCNC(=O)c1ccnc(-c2ccc(C(=O)NC3CC3)cc2)c1	23	1	-1	-8	x	x
Cc1cc(NC(=O)C2CC2)n(-c2nc3ccccc3[nH]2)n1	-1	0	9.1*	29	0	-5
Cc1cc(C(=O)N2C=CC(C(F)(F)F)=NCC2)nn1C	4	0	5.0*	-3	0	-3
c1ccc(N2CCN(c3nnc(SCc4ccccn4)s3)CC2)cc1	-3	0	5.4*	-40	-1	-9
Cc1occc1C(=O)NNC1=NCCC1	3	0	-1	-7	x	x
SMILES	MITF primary	FBW7 act	GPR151 activ	TEAD-YAP inh	GPR151 conf act	GPR119 ag
Cc1cnc(CNc2ncc(-c3ccc(F)cc3)cn2)cn1	-4	0	1	-17	x	x
CCOC(=O)C1=C(C)NC2=C(C(=O)CC(c3ccc(Cl)cc3)C2)C1c1cccc(OC)c1OC (stereo not given)	6	1	21*	7	-1	-8
C/C(CCc1ccc2c(c1)OCO2)=N\N=C(/N)SC1CC(=O)N(c2ccccc2)C1=O (stereo not given)	13	0	6.1*	-4	0	-13
O=C(NC1(C(F)(F)F)Oc2ccccc2O1)C(F)(F)F	7	0	6.2*	-1	1	-10
CCCN(CCC)S(=O)(=O)c1ccc(NS(C)(=O)=O)cc1	0	0	0	-1	x	x
CC(C)(C)c1cc(NC(=O)NC2CC2)n(-c2nc3c(c(=O)[nH]2)CCC3)n1	9	0	0	3	x	x
COc1cccc2c1CC(C(=O)Nc1ccc(-c3cn[nH]c3C)cc1OCCN(C)C)CO2 (stereo not given)	10	0	6.8*	7	0	-2
CC(=O)Nc1ccc(NS(=O)(=O)c2ccc([N+](=O)[O-])cc2)cc1	13	1	18*	8	1	1
CCN1C(=O)/C(=C/c2ccc(C(=O)OC)cc2)NC1=S	7	0	-1	1	x	x
O=c1c2ccccc2ncn1CCOCCOc1cccc2ccccc12	9	0	1	0	x	x
COCCN1C(=O)Cc2c1nc(N)c1c(N)nc(N3CCC(C)CC3)c(C#N)c21	5	0	0	-3	x	x
COc1ccc(-c2cncc(-c3cc(N4CCN(CCO)CC4)nc(C)n3)c2)cc1	2	0	7.1*	6	-1	-9
O=C(Nc1ccccc1)NC1(C(F)(F)F)Oc2ccc(Cl)cc2O1 (stereo not given)	5	0	5.2*	-1	0	5
O=C(O)COc1cccc(NC(=O)c2ccc(I)cc2)c1	-13	0	1	9	x	x
CCOC(=O)CN1C(=O)N[C@@H](c2cccc(C(F)(F)F)c2)C(C(C)=O)=C1C	4	0	10.0*	x	1	12
c1ccc(CN2CCC(Nc3nc(-c4ccc(N5CCOCC5)nc4)nc4c3ncn4C3CCCCC3)CC2)cc1	7	0	3	4	x	x
COc1ccccc1OCCOCCn1cnc2ccccc2c1=O	-3	0	14*	-14	0	0
CCOCCCNC(=O)CSc1nc2nc(C)c(Cc3ccccc3C)c(C)n2n1	-9	0	-1	-2	x	x
Cc1cc(NC(=O)c2ccco2)n(-c2nc3ccccc3[nH]2)n1	7	0	0	28	x	x
CCC(=O)N1c2ccccc2-c2nnc(SC)nc2OC1c1ccc(OC)cc1 (stereo not given)	1	1	5.6*	-1	2	-9
CC12CN3CC(C)(CN(C1)C3c1ccccc1Cl)C2 (stereo not given)	9	0	5.5*	5	-1	-5
Fc1ccccc1-c1nn2c(Cc3ccccc3)nnc2s1	-3	0	8.2*	4	0	-2
CCN1C(=O)c2cccc3cccc(c23)C1=O	2	0	-1	10	x	x
NC(C(=O)N1CCN(c2ccc3cnccc3c2)CC1)c1ccc(-c2ccccc2)cc1 (stereo not given)	12	0	7.5*	-4	0	2
O=C1COc2ccc(C(=O)CSc3nnc4scc(-c5ccc(F)cc5)n34)cc2N1	1	0	0	15	x	x
CCN1C(=O)/C(=C/c2ccc(OCc3ccc(C(=O)O)cc3)cc2)NC1=S	0	0	7.8*	2	0	0
